# Measurements taken from PubChem BioAssay AID1347417 (National Center for Advancing Translational Sciences (NCATS), 2020).
# Out of some 120,000 compounds screened, about 5,300 (4.4%) were called active. Not shown: some 22% with an inconclusive outcome. Calls follow the shape of the dose curve; as a rule, active = well fitted inhibition curve with a large enough effect; inconclusive = small, poorly fitted or top-dose-only effect; inactive = no such curve, though single readings can be large or run the other way. What follows is part of a selection rich in actives, with near analogues and random picks from the rest.
# Assay: qHTS Primary assay for Inhibitors of Plasmodium falciparum Dd2 growth in vitro; also: nearly all actives have a fitted effect of over 65% in size;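 as to activity, negative = inhibition: plate controls were DMSO vehicle for no effect and reference drug for full effect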
# Conditions: P. falciparum Dd2 growth, SYBR Green, 72 h; series mostly up to 28.9 µM; activity, negative = inhibition: at the top concentration
# How it was run: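 Readout: SYBR Green fluorescence, 485 nm excitation, 535 nm emission, after ~16 h lysis at 37C. Before that, Dd2-infected red cells (2.5% hematocrit) grew 72 h with compound, 29 uM top final concentration.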
# Potency is read from the fitted curve at half-maximal effect.
Structure (SMILES),Potency,"activity, negative = inhibition",outcome
COc1ccc(Cl)cc1NC(=O)CSc1nc2ccccc2c2nc(-c3ccccc3)nn12,–,107% (inactive),–
CCN1CCN(c2ncc3c(n2)CC(c2ccccc2O)CC3=O)CC1 (configuration not stated),8.91 µM (active),–,–
CC(=O)N(C1CC1)C1CCOC2(CCN(C(=O)C3(c4ccccc4)CC3)CC2)C1 (configuration not stated),–,–,inactive; activator; fitted 4.4668 uM
COc1ccc(CCNC(=O)c2ccc(-n3c(C)cc4c3CCCC4)cc2)cc1OC,11.2 µM (active),–,–
O=C1CC(c2ccccc2)N(Cc2cn[nH]c2-c2ccc(F)cc2)CCCCCN1 (configuration not stated),8.91 µM (active),–,–
CC(NC(=O)c1coc(COc2ccc3c(c2)OCO3)n1)c1ccc2[nH]ccc2c1 (configuration not stated),–,-11.9% (inactive),–
O=C(NCc1ccco1)C1CCCN(c2cnn(Cc3ccccc3)c(=O)c2)C1 (configuration not stated),–,-3.07% (inactive),–
COC(=O)C1=CN(CC(=O)Nc2ccc(F)cc2F)S(=O)(=O)N=C1C,–,38.3% (inactive),–
CCc1cccc(NC(=O)N2CCC(c3noc(COc4ccc(F)cc4)n3)CC2)c1,–,-6.5% (inactive),–
COc1cc2nc(SCC(=O)Nc3ccccc3F)n3nc(-c4ccccc4)nc3c2cc1OC,–,-5.43% (inactive),–
COCCNc1ncccc1-c1noc([C@@H]2CCCN2Cc2ccc3c(c2)OCO3)n1,–,-24% [at 44.1 µM] (inactive),–
CCOC(=O)c1[nH]c(C)c(CCC(=O)N2CCN(c3ccccc3)CC2)c1C,3.98 µM (active),–,–
Cc1noc([C@@H]2CN(Cc3ccc(C)o3)C[C@H]2CO)n1,–,-25.5% (inactive),–
COc1ccccc1C(=O)Nc1ccc2c(c1)CN(Cc1ccccc1)C(=O)C(C)O2 (configuration not stated),–,–,inactive
CCc1nc2c(c(-c3ccc(Cl)cc3)n1)CN(CCC(C)C)CC2,7.94 µM (active),–,–
O=C(NCCC1CCN(C(=O)Nc2ccccc2F)CC1)c1ccccc1,–,-16.1% (inactive),–
O=c1n(-c2ccncc2)nc2n1CCN([S+](=O)([O-])c1cccc(C(F)(F)F)c1)C2,–,–,inactive
O=C(c1cccc(OC2CN(Cc3nccs3)C2)c1)N1CCOCC1,2.51 µM (active),–,–
COC[C@@H]1CN(Cc2cnn(C)c2C)C[C@H]1c1nc(C2CC2)no1,–,–,inactive
CC1=C[C@@H](CNC(=O)CCC(=O)O)[C@H](C(C)C)C[C@H]1Cc1nc2ccccc2n1C,–,–,inactive [at 44.1 µM]
CCOc1ccc(NC(=O)N2c3ccccc3CC2c2noc(C3CCOCC3)n2)cc1 (configuration not stated),–,-12.3% (inactive),–
COc1ccc(O[C@H]2COCCN(Cc3nccn3C)C2)cc1,–,–,inactive [at 44.1 µM]
COc1cccc(CNC(=O)Cn2c(C)cc3nc4n(c(=O)c32)CCCC4)c1,–,–,inactive

Structure (SMILES),Potency,"activity, negative = inhibition",outcome
Cc1noc(-c2ccco2)c1C(=O)NC(C)c1ccccc1 (configuration not stated),–,-24.3% (inactive),–
COc1cccc([C@H]2CN(c3cc(C)nc(N)n3)[C@@H]3C4CCN(CC4)[C@H]23)c1,11.2 µM (active),–,–
FC(F)(F)c1cccc(-c2cc(C3=CCOCC3)c3cncn3c2)c1,14.1 µM (active),–,–
COCC(=O)Nc1ccc([C@@H](O)[C@H]2COCC(=O)N2Cc2ccc(C(F)(F)F)cc2)cc1,12.6 µM (active),–,–
Cn1ccnc1C(=O)N1CCCCCCNC(=O)[C@@H]2CCCC[C@@H]21,–,-9.02% (inactive),–
CC(C)c1noc(-c2cccn3c(CNC(=O)c4ccc(C(C)(C)C)cc4)nnc23)n1,–,-0.267% (inactive),–
O=C(CCc1conc1-c1ccccc1)NCc1ccco1,–,8.66% (inactive),–
O=C1Cc2c(-c3ccc(Oc4ccccc4)cc3)n[nH]c2CN1CCc1ccncc1,11.2 µM (active),–,–
Cc1ccccc1C(=O)NCc1cccnc1Oc1cccc(C(F)(F)F)c1,–,-19.3% (inactive),–
c1cncc(CNc2cc(-c3cnc4ccccc4n3)c3cc[nH]c3n2)c1,3.98 µM (active),–,–
COc1cccc(C(=O)N2CCC(Oc3ccc(C(=O)N4CCOCC4)cn3)CC2)c1,–,35% (inactive),–
CNC(=O)N1CCCN(S(C)(=O)=O)C(c2ccccc2)CC(=O)NCC1 (configuration not stated),–,3.9% (inactive),–
COc1ccc(NC(=O)c2ccc3nc(C(C)C)oc3c2)cc1OC,–,14.6% (inactive),–
Cc1nc([C@@H]2CN(C(=O)CCCc3nc4ccccc4s3)C[C@H]2C(N)=O)n[nH]1,–,-8.7% (inactive),–
CCOc1ccc(CNC(=O)c2cccc(Nc3nc4ccccc4n4nnnc34)c2)cc1OC,11.2 µM (active),–,–
CN[C@@H](CC(C)C)C(=O)N[C@@H]1C=C(C(=O)N[C@@H](Cc2ccc(O)cc2)C(N)=O)C[C@@H](O)[C@@H]1O,–,0.132% (inactive),–
CC1=C[C@@H](CNC(=O)CC2(CC(=O)O)CCCC2)[C@H](C(C)C)C[C@H]1Cc1nc2c(C)cccc2[nH]1,–,–,inactive
Cc1nc(N)nc(C)c1CC(=O)N1CCC2(CC1)OCCCC2O (configuration not stated),–,-11.9% (inactive),–
O=C(N[C@@H]1CCC[C@@H]1C(=O)N1CCN(c2ccccc2F)CC1)c1ccncc1,–,-23.6% (inactive),–
CC1(C)[C@H](Cc2cc(CC3CCCCC3)on2)C[C@@H]1NC(=O)C1CCC1,11.2 µM (active),–,–
COc1ccc(NC(=O)c2ccc3c(c2)N(S(C)(=O)=O)CC3)cc1OC,–,-0.286% (inactive),–
CC(C)CNC(=O)N1C[C@@H](Oc2cccnc2)C[C@H]1C(=O)N1CCOCC1,–,4.23% (inactive),–
Cn1cc(CN2CCCN(C(=O)c3ccco3)CC2)c(-c2ccc(C3CCCCC3)cc2)n1,8.91 µM (active),–,–

Structure (SMILES),Potency,"activity, negative = inhibition",outcome
Cc1cccc(-n2ccnc2SCC(=O)Nc2cc(C(F)(F)F)ccc2Cl)c1,3.55 µM (active),–,–
Cc1ccc2oc(C(=O)N(C)CCc3ccccc3)c(C)c2c1,–,6.68% (inactive),–
COc1ccc(-c2[nH]nc3ncc(-c4ccccc4)nc23)c(C)c1,–,–,inactive [at 44.1 µM]
O=C(CCC1CCCN(S(=O)(=O)c2ccc(F)cc2)C1)NC1CCS(=O)(=O)C1 (configuration not stated),–,1.2% (inactive),–
COCCOc1ccnc(-c2noc([C@@H]3CCCN3Cc3ccc(Cl)cc3)n2)c1,3.98 µM (active),–,–
NS(=O)(=O)c1ccc(F)c(C(=O)NCc2ccc3nonc3c2)c1,–,-3.1% (inactive),–
COCC1CN(C(C)=O)CC12CCN(C(=O)NCc1cccc(OC)c1)CC2 (configuration not stated),–,10.7% (inactive),–
COc1ccc(-c2ccnc3nc(CC(C)C)nn23)c(F)c1,–,-29.2% (inactive),–
COc1cccc([S+](=O)([O-])N2CCC3(C2)C(=NC2CCCCC2)NC(=O)N3c2cccnc2)c1 (configuration not stated),–,-9.4% (inactive),–
Cc1ccc2c(C)c(C(=O)N3CCCn4cncc4C3)oc2c1,–,-21.1% (inactive),–
CN1CCC(N2CC[C@H](c3nc4ccccc4s3)C2)CC1,–,–,inactive
CCN(CCCNC(=O)c1cc2cc3cc(OC)ccc3nc2s1)c1ccccc1,–,-5.94% (inactive),–
CCCS(=O)(=O)N1CCC2(CC1)C(OC)C(=O)N2CC1CC1 (configuration not stated),–,7.35% (inactive),–
COC[C@@H]1CN(S(=O)(=O)c2cccc(F)c2)C[C@H]1c1ccncc1,–,2.93% (inactive),–
Cc1ccccc1NC(=O)c1cc2c([nH]c1=O)CC(C)(C)CC2=O,–,-3.79% (inactive),–
COc1ccc(CCC(=O)N2CCC(Cc3nncn3C(C)C)C2)cc1 (configuration not stated),–,-17.8% (inactive),–
C=CCNC(=O)c1cn2c(n1)CN([S+](C)(=O)[O-])CC2,–,51.3% [at 44.1 µM] (inactive),–
CC(C)S(=O)(=O)c1oc(-c2ccc(F)cc2)nc1S(=O)(=O)c1ccc(F)cc1,11.2 µM (active),–,–
CN1C(=O)c2cccn2CC1C(=O)N1CCc2ccccc21 (configuration not stated),–,-23.7% (inactive),–
CCn1nccc1C(=O)N1CCn2nnc(CCC(=O)NCc3ccccc3)c2C1,–,-10.8% (inactive),–
COC(=O)C1=C(C)N=C2SC=C(CC(=O)NCc3ccco3)N2C1c1cccc(F)c1 (configuration not stated),–,–,inactive
Cc1ccc(CN2CCCN(Cc3ccncc3)C(c3ccccc3)CC(=O)NCC2)s1 (configuration not stated),1 µM (active),–,–
COc1ccc([C@@H]2CN(C(=O)c3c(C)noc3C)[C@@H]3C4CCN(CC4)[C@@H]32)cc1,–,-8.25% (inactive),–

Structure (SMILES),Potency,"activity, negative = inhibition",outcome
CS(=O)(=O)N1CCCN(C(=O)Cc2cccc(F)c2)CCNC(=O)CC1c1ccccc1 (configuration not stated),–,-1.53% (inactive),–
O=[S+]([O-])(c1ccc(Br)cc1)c1nnn2c1nc(NC1CC1)c1ccccc12,–,-7.76% (inactive),–
Fc1ccc(CN2CC[C@H](c3nnc(-c4ccccc4F)o3)C2)cc1,–,–,inactive [at 44.1 µM]
O=C(NCCc1cn[nH]c1)[C@H]1CCC[C@@H](O)C1,–,–,inactive
CCn1cc(-c2ccc(C)cc2)cc1C(=O)NCc1cccnc1,–,-8.65% (inactive),–
CN1CC2(CCN(Cc3cn[nH]c3-c3ccccc3)CC2)CC1C(=O)N1CCOCC1 (configuration not stated),–,-19.7% (inactive),–
CCOc1ccc(CNC(=O)c2ccc3nc(CC)c(CC)nc3c2)cc1OC,–,–,inactive
Cc1ccsc1-c1[nH]nc2ncc(-c3ccccc3O)nc12,–,–,inactive [at 44.1 µM]
Cc1cccc(Nc2cc(C)nc(-n3nc(C)cc3C)n2)c1,5.62 µM (active),–,–
CS(=O)(=O)N1CCCN(C(=O)CN2CCCCCC2)CCNC(=O)CC1c1ccccc1 (configuration not stated),–,-8.48% (inactive),–
CCOC(=O)c1c(C)oc2nc(C)nc(N3CCN(c4ccc(OC)cc4)CC3)c12,10 µM (active),–,–
COc1ccc(CN2C(=O)CO[C@H]3CN(Cc4cccnc4)C[C@H]32)cc1,–,-27.4% [at 44.1 µM] (inactive),–
O=C(NCc1cccnc1)c1nc(-c2ccc(Cl)nc2)c2cnccn12,–,0.438% (inactive),–
COc1ccc2[nH]c3c(c2c1)CCN(C)C31CCN(C(=O)c2ccoc2)CC1,–,–,inactive
Cc1ccc(F)cc1NC(=O)CCSc1nc(-c2ccco2)cc(C(F)(F)F)n1,0.794 µM (active),–,–
CCOC(=O)c1[nH]ncc1C1CC(=O)Nc2c1cnn2Cc1cccnc1 (configuration not stated),–,-9.38% (inactive),–
Cc1ccc(-c2nocc2CCC(=O)N2CCN(c3ccccc3F)CC2)cc1,inactive,–,–
Cc1cccc(OCCSc2nc3ccc(NC(=O)COc4ccccc4C)cc3s2)c1,–,-19.9% (inactive),–
CCN(CCCNC(=O)Cn1ncc2c([nH]c3ccccc32)c1=O)c1cccc(C)c1,–,-14.7% (inactive),–
O=C(CCc1conc1-c1ccccc1F)NCc1cccc(C(F)(F)F)c1,–,-8.13% (inactive),–
CC(=O)c1cc(CN2CCn3nc(C(O)c4ccnn4C)cc3C2)cs1 (configuration not stated),–,14.7% (inactive),–
Cc1nc2c(c(C)nn2-c2ccccc2)c(C)c1CCC(=O)NCCc1ccc(Cl)cc1,–,22.1% (inactive),–
COc1cc2[nH]c(=O)n(Cc3ccc(C(=O)NCc4ccc(C)cc4)cc3)c(=O)c2cc1OC,–,-25% (inactive),–
